Experimental data reported in PMC4336329 (PLoS ONE, 2015).
In all, about 310,000 compounds went through this assay and about 14,000 (4.5%) showed an effect of 50% or more. Effects have a minus sign here. Many of the other results were omitted from the sample, so strong results are more common in it than they were.

Target: human ether-à-go-go-related gene (hERG) potassium channel (human, UniProt Q12809)
Assay: primary screen, population patch clamp on CHO cells stably expressing hERG; higher = less effect of the substance
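Note: peak tail current of the secondary pulse compared with the same well before compound.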

Chain of human ether-à-go-go-related gene (hERG) potassium channel (Q12809 whole entry, looked up): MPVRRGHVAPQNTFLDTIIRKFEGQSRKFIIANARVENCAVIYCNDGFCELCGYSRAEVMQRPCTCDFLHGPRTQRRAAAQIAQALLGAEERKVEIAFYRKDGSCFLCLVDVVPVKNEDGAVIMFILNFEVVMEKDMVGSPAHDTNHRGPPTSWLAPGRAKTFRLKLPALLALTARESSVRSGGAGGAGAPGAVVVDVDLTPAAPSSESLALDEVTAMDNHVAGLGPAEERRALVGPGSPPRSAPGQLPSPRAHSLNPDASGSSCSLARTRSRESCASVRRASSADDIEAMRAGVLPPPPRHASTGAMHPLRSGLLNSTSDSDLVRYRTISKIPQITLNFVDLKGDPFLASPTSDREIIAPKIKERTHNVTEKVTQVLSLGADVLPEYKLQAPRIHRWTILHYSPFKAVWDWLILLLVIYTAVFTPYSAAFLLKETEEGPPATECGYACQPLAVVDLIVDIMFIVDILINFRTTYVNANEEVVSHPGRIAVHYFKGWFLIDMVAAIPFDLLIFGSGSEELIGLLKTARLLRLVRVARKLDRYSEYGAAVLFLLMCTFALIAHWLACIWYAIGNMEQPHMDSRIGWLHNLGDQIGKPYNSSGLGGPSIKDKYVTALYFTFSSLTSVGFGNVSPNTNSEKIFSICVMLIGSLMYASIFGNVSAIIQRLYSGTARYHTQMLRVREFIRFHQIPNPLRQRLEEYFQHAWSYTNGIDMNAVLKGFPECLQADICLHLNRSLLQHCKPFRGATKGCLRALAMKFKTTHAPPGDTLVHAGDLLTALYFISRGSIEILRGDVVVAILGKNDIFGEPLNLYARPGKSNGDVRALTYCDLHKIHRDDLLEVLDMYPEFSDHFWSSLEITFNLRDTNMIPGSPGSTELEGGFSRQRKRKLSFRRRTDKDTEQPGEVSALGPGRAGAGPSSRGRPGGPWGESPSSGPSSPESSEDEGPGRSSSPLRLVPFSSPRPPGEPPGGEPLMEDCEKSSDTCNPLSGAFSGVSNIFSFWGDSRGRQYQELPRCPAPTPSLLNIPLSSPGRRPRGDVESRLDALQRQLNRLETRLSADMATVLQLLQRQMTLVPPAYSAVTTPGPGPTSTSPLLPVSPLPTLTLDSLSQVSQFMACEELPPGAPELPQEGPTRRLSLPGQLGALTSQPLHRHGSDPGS

Structure (SMILES) | hERG current change (%, negative = inhibition) at 10uM
CN(C)/C=C/C(=O)c1ccc2noc(-c3ccccc3)c2c1 | -62.6%
C=CCN(C(=O)C1CC(=O)N(C2CCCC2)C1)c1nc(-c2ccc(S(C)(=O)=O)cc2)cs1 (stereo not shown) | -47.1%
O=C(Cc1ccc(NS(=O)(=O)c2ccc(F)cc2)cc1)NCc1ccccc1 | -16.4%
COCCNC(C(=O)Nc1cc(Cl)cc(Cl)c1)c1ccccc1 (stereo not shown) | -16.4%
COc1ccccc1-n1c(CCC(=O)O)ccc1-c1ccccc1 | -12.9%
OCCC1CN(Cc2cccn2-c2cccnc2)CCN1C1CCCCC1 (stereo not shown) | -28.1%
Cn1c(=O)cc(SCC(=O)NCC2CCCO2)c2ccc(Cl)cc21 (stereo not shown) | -7.37%
O=C(CCN1C(=O)[C@@H]2Cc3ccccc3CN2C1=O)Nc1cccc(F)c1 | -13.8%
NC(=O)CC(NC(=O)c1ccccc1)c1ccc(NC2CCN(Cc3ccccc3)CC2)c([N+](=O)[O-])c1 (stereo not shown) | 1.08%
S=c1[nH]nc(-c2ccc3ccccc3n2)n1-c1ccc2c(c1)OCCO2 | 17.7%
Cc1ccc([N+](=O)[O-])cc1NC(=O)c1ccc2c(c1)OCO2 | 11.4%
OCCN1CCN(c2nc(-c3ccccc3O)nc3ccccc23)CC1 | -25.1%
O=C(CNCCc1ccc(F)cc1)Nc1cc(F)ccc1F.O=C(O)C(=O)O | -19.9%
O=C(CN1CCOCC1)NN=C(c1ccccc1)c1ccccc1 | 20.8%
COCC(C)n1c(SCC(=O)Nc2oc(C)c3c(C)n[nH]c(=O)c23)nc2ccccc2c1=O (stereo not shown) | 6.9%
O=[N+]([O-])c1ccc(NC2CCN(Cc3ccccc3)CC2)c([N+](=O)[O-])c1 | -85.4%
COCCN1CCN(C(=O)c2cc(COc3cc(C)ccc3C)on2)CC1 | 1.06%
COc1cc(NC(=O)c2ccc(C)cc2C)ccc1NC(=O)c1cc2ccccc2o1 | 6.61%
O=C(CSc1nnc(NC(=O)c2cccc(F)c2)s1)NC1CCCC1 | 13.9%
Cc1ccc(C(=O)Nc2ccc(N3CCOCC3)cc2)cc1S(=O)(=O)N1CCCCC1 | -10.1%
CCOC(=O)c1c(C)n(C)c2ccc(O)c(CN3CCCCC3)c12 | -55.5%
Cc1ccc(C(=O)O/N=C(\N)Cc2cccs2)c(Cl)c1 | 0.558%

Structure (SMILES) | hERG current change (%, negative = inhibition) at 10uM
COc1ccc(CC(=O)N2CCN=C2SCc2ccc([N+](=O)[O-])cc2)cc1 | -52.2%
CCCn1c(=O)c(C(=O)NCc2ccccn2)c(O)c2ccccc21 | -11.1%
O=C(c1ccc(Br)cc1)c1cc([N+](=O)[O-])ccc1N1CCCCC1 | -25.3%
COc1ccc2cc(C(=O)C3CCCN(Cc4cnc(C)s4)C3)ccc2c1 (stereo not shown) | -28.8%
CCCCCCSc1ncc(C#N)c(N)n1 | -4.45%
Fc1ccccc1C1CCN(Cc2nc(CC3CC3)no2)C1 (stereo not shown) | 2.1%
O=C(C[n+]1ccc2c(c1)nnn2-c1ccccc1)c1ccc(Cl)cc1.[Br-] | -69%
CC(C)OCCCN(CC(O)c1ccccc1)CC(O)c1ccccc1.O=C(O)C(=O)O (stereo not shown) | -10.1%
O=C(NCCCN1CCCC1)c1cc2c(Cl)nc3ccccc3c2s1 | -13.9%
CCOCCOC(=O)c1ccc(-n2cnc(C)n2)nc1 | 16.3%
O=C1CN(C(=O)c2cccc([N+](=O)[O-])c2)CC(=O)N1 | 13.4%
O=C(NC(=S)Nc1ccc2cn[nH]c2c1)c1ccccc1 | -2.32%
Cc1cn2c(=O)c(C(=O)N3CCN(c4ccccc4Cl)CC3)cnc2s1 | -62.8%
CCCN1CCC(=NNC(=O)c2ccc(Br)o2)CC1 | -7.22%
Cc1c(CN2CCN(CC(C)C)C(CCO)C2)[nH]c2ccc(Cl)cc12 (stereo not shown) | -34.4%
CCCN1CCN(C(=O)c2ccc(-c3ccc([N+](=O)[O-])cc3)o2)CC1 | -78.1%
Cc1ccc(C(=O)C2=C(O)C(=O)N(CCCN3CCOCC3)C23C(=O)N(C)c2ccccc23)o1 (stereo not shown) | 27.9%
Cc1ccc(Oc2nc3ccccc3n3cccc23)cc1 | -10.1%
Cc1ccc(-n2nc(C)c(Sc3ccccc3[N+](=O)[O-])c2N)cc1 | -17.2%
S=C(Nc1ccc(Br)cc1Cl)NC1CCN(Cc2ccccc2)CC1 | -2.37%
CN(C)c1cccc2cccc(N(C)C)c12 | -3.13%
O=C(O)C1(NS(=O)(=O)c2ccc(F)c(Cl)c2)CCCCC1 | 7.65%

Structure (SMILES) | hERG current change (%, negative = inhibition) at 10uM
COc1ccc(OCCCC(=O)NNC(=O)CCN2CCN(c3ccccc3)CC2)cc1 | 7.89%
CN1C(=O)C(=O)/C(=C(/O)c2ccc(Br)cc2)C1c1ccccc1F (stereo not shown) | 8.71%
Fc1ccc(NC(=S)NCCc2ccccc2)c(F)c1F | -1.12%
CCc1ccc(N2C(=O)NC(=O)C(CCc3ccncc3)(CCc3ccncc3)C2=O)cc1 | -69.9%
COC(=O)c1cc(S(=O)(=O)NCCc2ccc(Cl)cc2)c[nH]1 | -3.4%
O=C(CN1C(=O)/C(=C2\SC(=S)N(CCS(=O)(=O)O)C2=O)c2ccccc21)Nc1cccc(Br)c1 | -73.1%
O=C(CCC1COc2ccccc2O1)N1CCCC1 (stereo not shown) | -3.13%
O=C(COC(=O)C1CC(=O)N(Cc2ccccc2)C1)Nc1ccc2c(c1)OCO2 (stereo not shown) | 5.98%
CC1C(=O)CCN(C(C)C)C1C.Cl (stereo not shown) | 8.54%
COc1ccc(NC(=O)NC2(C(=O)N3CCCC3)CCCCC2)cc1 | 22%
C/C(=N\NC(=O)C1CC1)c1ccc(OC(F)F)cc1 | 9.94%
CCN1C(=O)S/C(=C/c2ccc(Oc3ccc([N+](=O)[O-])cn3)c(OC)c2)C1=O | 9.24%
CC(=O)Nc1ccc(C(=O)NCCN2CCOCC2)cc1 | 15.8%
COC(=O)C1=C(N)Oc2cc(C)n(CCCn3ccnc3)c(=O)c2C1c1ccc(Cl)cc1 (stereo not shown) | -59.8%
CCCS(=O)(=O)N1CCC(C(=O)NCCCOC)CC1 | -0.339%
Cc1ccc2nc(Cl)c3cc(C(=O)NCCCN4CCCC4)sc3c2c1 | -10.3%
CCN(CC)CCCNC(=O)c1nn(-c2cccc(OC)c2)c(=O)c2ccccc12 | -70.6%
Cl.O=C1CC2(CCCC2)CC(=O)N1CCCCN1CCN(c2ncccn2)CC1 | -35.9%
N#CC1=C(N)Oc2cc(N)ccc2C1c1ccc(F)cc1F (stereo not shown) | -22.9%
O=S(=O)(c1ccc(Cl)cc1)N1CCN(C2CCN(Cc3ccccc3)CC2)CC1 | -71.4%
